Laboratory results: PubChem BioAssay AID504891 (National Center for Advancing Translational Sciences (NCATS), 2011)
Among all 390,000 compounds or so, about 35 (0.009%) were called active. Inconclusive results (about 6%) are left out. Calls follow the shape of the dose curve; as a rule, active = well fitted inhibition curve with a large enough effect in the polarisation, with a control signal flat (not every such curve was filed as active); inconclusive = small, poorly fitted or top-dose-only effect, or effect the other way, or a change in a side signal; inactive = no such curve, though single readings can be large or run the other way; the % refers to the polarisation. For the sample, actives were picked, then their nearest neighbours and some compounds at random.

molecular target: Peptidyl-prolyl cis-trans isomerase NIMA-interacting 1 (Homo sapiens) (UniProt Q13526); assay: qHTS Assay to Find Inhibitors of Pin1; settings: Pin1 FP peptide displacement, HiFluor488, 10 min; series mostly up to 115 µM; activity, negative = inhibition: at the top concentration
Sequence (Q13526 whole entry, looked up): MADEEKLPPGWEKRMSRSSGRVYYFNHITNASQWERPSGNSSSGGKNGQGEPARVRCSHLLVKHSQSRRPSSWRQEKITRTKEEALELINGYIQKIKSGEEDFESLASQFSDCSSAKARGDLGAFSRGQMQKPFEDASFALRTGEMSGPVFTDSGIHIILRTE
Excerpt: NIH Molecular Libraries Probe Production Network [MLPCN]
NIH Chemical Genomics Center [NCGC]
The unique chemical properties of Pro allow for the adoption of two completely distinct amide bond conformations (cis and trans). Peptidyl-prolyl cis/trans isomerases (PPIases) are evolutionary conserved enzymes that catalyze cis/trans isomerization of peptidyl-prolyl peptide bonds. Distinct from all other PPIases such as cyclophilins and FK506-binding proteins (FKBPs), Pin1 binds a subset of phos.Ser/Thr-Pro-containing proteins using its protein-targeting WW domain and isomerizes only specific phos.Ser/Thr-Pro bonds, which cannot be effectively catalyzed by other known PPIases.
Pin1-catalyzed conformational regulation can control a spectrum of activities of many key regulators in diverse cellular processes such as cell growth, genotoxic and other stress responses, immune response, germ cell development, neuronal differentiation and survival. Pin1 has emerged as a novel molecular timer that modulates its multiple targets at various steps of a given cellular process to synergistically control the amplitude and duration of a cellular response or process. Importantly, Pin1 is tightly regulated by multiple levels and its deregulation has an important role in a growing number of pathological conditions, including cancer, Alzheimer's disease, aging, asthma and microbial infection, providing a potentially new therapeutic option.
The goal of this screen is to find small-molecule inhibitors of Pin1 using a fluorescence polarization competition assay. A HiFluor-488-labeled peptide binds to the active site of Pin1 and can be displaced by compounds. Compounds were screened as a concentration-titration series that ranged from 57 uM to 0.7 nM.
NCGC Assay Protocol Summary:
Pin1 (0.6 uM) was dispensed into black, solid 1536-well plates at 2 uL/well in 10 mM HEPES (pH 7.5), 10 mM NaCl, 0.01% Tween20, 1 mM DTT, and 1% glycerol. Then, 23 nL of compounds or DMSO were delivered to each well using a pin tool. Two uL of Pin1-1b-HiFluor488 peptide (10 mM HEPES (pH 7.5), 10 mM NaCl, 0.01% Tween20, 1 mM DTT, and 1% glycerol, 0.02 uM Pin1-1b-HiFluor488) was then dispensed, and plates were incubated at room temperature for 10 min. The plates were measured on a ViewLux plate reader for fluorescence polarization signal using a 480/20 nM nm excitation filter and 540/25 nM nm S and P emission filters with a 20 second exposure. The %Activity was determined from the corrected fluorescence polarization values. Unlabeled Pin1-1c peptide was used as a control (3.5 mM two-fold serial; 20 uM final concentration) along with a 1x (0.3 uM) and 0x (no-enzyme) Pin1 enzyme control to normalize %Activity of identified inhibitors; 0x enzyme values corresponded to 100%Activity (full inhibition), while 1x Pin1 enzyme values were used to normalize 0%Activity (no inhibition).
Concentration-response curves were fitted to the signals arising from the resulting fluorescence polarization. The concentration-effect curves were then classified based on curve quality (r2), response magnitude and degree of measured activity, and compounds were subsequently categorized based on their curve class.
Keywords: Peptidyl prolyl isomerase, Pin1, fluorescence polarization, MLSMR, MLPCN, NIH Roadmap, qHTS, NCGC

activity, negative = inhibition, inactive:
CC(Nc1ncnc2ccc(-c3ccc4c(c3)OCO4)cc12)c1ccco1 (stereo not drawn) 14.7%
CC(C)Oc1cccc(-c2cnc(N3CCC(C(N)=O)CC3)s2)c1 1.95%
O=C(NCC1CC1)C1(C(F)(F)F)C/C(=C\CCO)CCCO1 (stereo not drawn) 3.33%
COc1ccc(Cl)cc1NC(=O)CSc1nc2ccccc2c2nc(-c3ccccc3)nn12 -6.43%
COc1ccc(N2CCN(S(=O)(=O)CCNC(=O)C(c3ccccc3)c3ccccc3)CC2)cc1 -3.85%
Cc1ccc(S(=O)(=O)CCC(=O)OCC(=O)N(C)C2CCS(=O)(=O)C2)cc1 (stereo not drawn) -16%
CC(=O)OCC(NC(=O)C(Cc1ccccc1)NC(=O)OC(C)(C)C)C1OC(n2ccc(=O)[nH]c2=O)C(OC(C)=O)C1OC(C)=O (stereo not drawn) -9.82%
Cc1cc(C)n2ncc(C(=O)N3CCCC3)c2n1 -11.3%
COc1ccc(NC(=O)CCc2nnc3n(CC(C)C)c(=O)c4ccccc4n23)cc1OC 0.559%
Cn1nnnc1Sc1ncnc2scc(-c3ccccc3[N+](=O)[O-])c12 0.265%
COc1cc(OC)c2c(C)cc(=O)oc2c1C(CCN1CCCCC1)c1ccc(N(C)C)cc1 (stereo not drawn) 0.75%
Cc1ccc2[nH]c3c(=O)n(CC(=O)NC(C)C)ncc3c2c1 5.47%
CCN(CC)/[N+]([O-])=N/Oc1cc(O/[N+]([O-])=N/N2CCCC2CO)c([N+](=O)[O-])cc1[N+](=O)[O-] (stereo not drawn) -3.49%
Cc1ccc(Nc2c(-c3ccc(Cl)cc3)nc3sccn23)c(C)c1 1.8%
C#CCOc1ccc(C2CC(=O)Nc3c2c(C)nn3-c2nc(C)cc(C)n2)cc1 (stereo not drawn) -7.62%
CCCCN(CC)CCCNC(=O)Cn1ncc2c([nH]c3ccc(C)cc32)c1=O -1.71%
C=C1CCN(C(CC(C)C)C(=O)NCc2cc(OC)c(OC)c(OC)c2)S(=O)(=O)c2ccccc21 (stereo not drawn) 3.4%
Cc1ccc(Cn2ncc3c4sc(C)cc4n(C)c3c2=O)c(C)c1 2.78%
CCCc1cc(=O)n2[nH]c(NCc3ccc(CC)cc3)nc2n1 -1.99%
Cc1cc(C)n2ncc(C(=O)Nc3cccc(C#N)c3)c2n1 1.24% [at 28.7 µM]
O=C1CCc2cc(S(=O)(=O)Nc3cccc(Oc4ccccc4)c3)ccc2N1 4.76%
CCOc1ccccc1CNC(=O)c1ccc2c(c1)nc1n2CCC(C)C1 (stereo not drawn) -1.31%
COc1ccc(C2Nc3ccccc3C(=O)N2Cc2ccccc2)cc1COc1ccc(C(N)=O)cc1 (stereo not drawn) 29.2%
CCCN1CCC(=O)N(C(CSc2ccc(OC)cc2)Cc2ccccc2)CC1 (stereo not drawn) -9.3%
CCCS(=O)(=O)N1CCC(n2c(C(F)(F)F)nc3cccnc32)CC1 1.49%
COc1ccc(-c2nc(=N)sn2-c2ccccc2)cc1 8.42%
Cc1ccc2sc(N(Cc3cccnc3)C(=O)C3COc4ccccc4O3)nc2c1C (stereo not drawn) 6.41%
COc1cc(F)c(S(=O)(=O)N2CCCN(S(=O)(=O)c3ccc(N)cc3)CC2)c(F)c1
Cc1cccc(N2CCN(S(=O)(=O)c3ccc4[nH]c5c(c4c3)CCCCC5)CC2)c1C 16.4%
Cc1cc2c(s1)c1cnn(Cc3c(F)cccc3Cl)c(=O)c1n2C -0.0245%
COc1ccc(C2/C=C\CN(C(=O)c3ccc(C)cc3)C(Cc3ccccc3)C(=O)N2Cc2ccc(F)cc2)cc1 (stereo not drawn) 8.96%
CC(=O)NC(c1cccs1)c1cc(Cl)c2cccnc2c1O (stereo not drawn) 0.471%
COc1ccc(C2/C=C\CN(Cc3ccco3)C(C)C(=O)N2Cc2ccc(F)cc2)cc1 (stereo not drawn) 25.5%
Cc1cccc(S(=O)(=O)c2cn(Cc3ccccc3)c3cc(N4CCOCC4)c(F)cc3c2=O)c1 9.72%
COC(=O)c1ccccc1S(=O)(=O)Nc1ccc(OC)cc1 12.7%
Cc1ccc(S(=O)(=O)NC(N)=NCCC[C@@H](NC(=O)CNC(=O)c2ccccc2)C(=O)Nc2cc(C(F)(F)F)ccc2Cl)cc1 4.14%
Cc1ccc(Cl)cc1NC(=O)Cc1ccc(-n2c(C)nc3cccnc32)cc1 20.3%
O=C(NCc1nnc(C(=O)Nc2ccc(C(F)(F)F)cc2Cl)o1)c1ccccc1 4.91%
CCOc1ccccc1NC(=O)Cn1c(=O)n(-c2cccc(C)c2)c(=O)c2c1c1cc(OC)ccc1n2C -2.84%
C=CCNC(=O)c1ccc2nc(-c3ccco3)c(-c3ccco3)nc2c1 20.3%
Cc1cc2c(cc3c(SCc4nc(-c5ccccc5)oc4C)nnc(C)n32)o1 8.69%
COc1ccc(CCC(=O)NCc2ccc3c(c2)CCN3C(=O)c2ccc(F)cc2)cc1 -7.47%
COc1ccc(-c2onc(C)c2C)cc1S(=O)(=O)NCc1cccs1 -1.97%
c1coc(CCNc2ncnc3ccc(-c4ccc5c(c4)OCO5)cc23)c1 26.5%
CC(=O)c1sc(N2C(=O)c3oc4ccccc4c(=O)c3C2c2ccc(C)cc2)nc1C (stereo not drawn) -2.64%
Cc1c(-c2cccc(NC(=O)C(C)(C)C)c2)nc2ncccn12 4.16%
COc1cccc(C(=O)NC2CCN(C#N)CC2)c1 -5.15%
O=C(CN1c2ccccc2S(=O)(=O)c2ccccc21)Nc1cccc(C(F)(F)F)c1 4.41%
CCc1ccccc1NC(=O)c1ccc2nc(CCc3ccccc3)oc2c1 2.6%
COc1ccc(-c2ccc3ncnc(NCc4cccs4)c3c2)cc1OC 0.753%
COc1ccc(CNC(=O)COCc2cc(-c3cccs3)on2)cc1OC -2.23%
CCCc1nn2c(=O)cc(COC(=O)c3ccc(NC(=O)C(C)Oc4ccccc4)cc3)nc2s1 (stereo not drawn) -8.84%
OCCNc1ncnc2oc(-c3ccco3)c(-c3ccco3)c12 -1.56%
